Assay results as given in PubChem BioAssay AID2314 (National Center for Advancing Translational Sciences (NCATS), 2010).
Out of some 300,000 compounds screened, about 37,000 (12%) were called active. No stated cut-off is given here; in the data, active means max response mostly above about 13% (no sharp cut-off); inactive means mostly below about 14%. The list comes from a sample in which actives are over-represented; it also holds similar structures and randomly drawn compounds.

Assay: Cycloheximide Counterscreen for Small Molecule Inhibitors of Shiga Toxin; further: read at 38.3 µM for the half of the compounds with a filed dose; 0% is about no effect
Conditions: cell reporter, cycloheximide protein synthesis inhibition counterscreen; stronger effect = higher value
In the case of `COc1cccc(-c2cccc(NC(=O)C3CCN(C4CCC4)CC3)c2)c1`, the max response is reported as -2.09% (inactive).
For `Cc1ccc(-n2c(C)cc(C(=O)CN3C(=O)C(=O)N(C4CCCC4)C3=O)c2C)cc1`, the max response was -1.52% (inactive).
In the case of `CC1(C)CC(=O)C2=C(C1)Nc1cc(C(=O)c3ccccc3)ccc1NC2c1ccccn1` (centres undefined), the max response is reported as 5.93% (inactive).
For `Cc1ccc(C)c(NC(CC(=O)c2ccccc2)C(=O)OCC(=O)c2cccs2)c1` (centres undefined), the max response was -1.02% (inactive).
For `CCOc1cccc(NC(=O)CC#N)c1`, the max response was -0.681% (inactive).
With `N#CC1=C(N)Oc2c(sc3ccccc23)C1c1ccco1` (centres undefined) the max response was 28.9% (active).
In the case of `CC1CCC(NC(=O)C2c3ccccc3C(=O)N2Cc2ccc3c(c2)OCO3)CC1` (centres undefined), the max response is reported as -1.18% (inactive).
With `COc1ccc(Cn2c(=S)[nH]c3cc(C(=O)NCCCN4CCOCC4)ccc3c2=O)cc1` the max response was -1.29% (inactive).
With `O=C(c1ccco1)N1CCN(CCOc2ccccc2)CC1` the max response was 9.67% (inactive).
With `COc1ccccc1N1CC(C(=O)Nc2nnc(SCC(=O)NCC3CCCO3)s2)CC1=O` (centres undefined) the max response was 8.07% (inactive).
With `CCNC(=S)N(CCN(CC)CC)Cc1cc2cc3c(cc2[nH]c1=O)OCCO3` the max response was -0.726% (inactive).
For `COC(=O)CCc1sc(Nc2ccc(Br)cc2)nc1-c1ccc(OC)cc1`, the max response was 11.1% (inactive).
In the case of `Cc1ccccc1CN1C[C@@H]2C[C@@H](c3cn(C)nc3-c3ccccc3)N3CCC[C@@]23C1=O`, the max response is reported as -1.2% (inactive).
In the case of `CC(=NCc1ccc2c(c1)OCO2)C1=C(O)c2ccccc2C1=O`, the max response is reported as 14.2% (active).
With `N#Cc1c(-c2ccccc2)cc(-c2ccccc2)nc1SCC(=O)O` the max response was -2.46% (inactive).
With `CCCS(=O)(=O)Nc1ccc(-c2cn3c(n2)SCC3)cc1` the max response was 1.28% (inactive).
For `O=C(Nc1cccc(F)c1)NC1CCCCCCC1`, the max response was 52.8% (active).
In the case of `Cc1cc(OCc2ccc(C(=O)Nc3ccc(C(=O)O)cc3)o2)ccc1Cl`, the max response is reported as 0.897% (inactive).
For `Cc1onc(C(=O)NCc2ccc(F)cc2)c1[N+](=O)[O-]`, the max response was 4.59% (inactive).
For `O=C(CSCc1ccccc1)Nc1ccccc1`, the max response was 54.4% (active).
In the case of `CCOC(=O)CNC(=O)CSc1ncccc1-c1nc2ccccc2[nH]1`, the max response is reported as 6.47% (inactive).
In the case of `CCC(=C/c1sc2ccc3ccccc3c2[n+]1C)/C=C1\Sc2ccc3ccccc3c2N1C`, the max response is reported as -3.42% (inactive).
With `Cc1ccnc(NC(=O)CCNS(=O)(=O)c2ccc(C)c(C)c2)c1` the max response was 47.8% (active).
For `OC(c1nc2ccccc2[nH]1)C(O)C(O)C(O)c1nc2ccccc2[nH]1` (centres undefined), the max response was -2.45% (inactive).
In the case of `O=C(NCc1ccccn1)[C@]1(C(F)(F)F)C[C@H](CCc2ccccc2)CCCO1`, the max response is reported as -4.95% (inactive).
With `CC(=O)N1c2ccc(S(=O)(=O)N3CCC(C(=O)N4CCN(c5ccccc5)CC4)CC3)cc2CC1C` (centres undefined) the max response was -2.01% (inactive).
In the case of `CCCCN(CC)C(=S)Nc1ccc2nc3n(c(=O)c2c1)CCCCC3`, the max response is reported as -3.24% (inactive).
For `O=C(CCc1n[nH]c(=O)[nH]c1=O)N/N=C/c1ccc(Br)o1`, the max response was -9.24% (inactive).
With `Cc1c(C=O)c2ccccn2c1C(=O)c1ccncc1` the max response was -6.15% (inactive).
For `COc1cc(OC)c(NC(=O)C2CCCN2C(=O)OCc2ccccc2)cc1Cl` (centres undefined), the max response was -2.36% (inactive).
With `O=C(NCC(=O)N1CCN(c2ncc(C(F)(F)F)cc2Cl)CC1)c1ccc(Br)o1` the max response was -1.14% (inactive).
With `OC(COCCC12CC3CC(CC(C3)C1)C2)CN1CCCCC1` (centres undefined) the max response was -4.31% (inactive).
With `CCOc1cc(/C=N/Nc2cc(C)nc3ccc(C)cc23)ccc1O` the max response was 17.3% (active).
With `CCn1ccnc1CNC(=O)CC1C(=O)NCCN1Cc1ccc(F)cc1Cl` (centres undefined) the max response was 8.96% (inactive).
With `Cc1cccc(NC(=O)c2ccc([N+](=O)[O-])o2)c1` the max response was 29.4% (active).
In the case of `O=C(NCc1ccccn1)Nc1ccc(F)cc1`, the max response is reported as -3.36% (inactive).
For `Cc1ccc2oc(=O)c3cnn(CC(=O)N(Cc4ccco4)C4CCCCC4)c3c2c1`, the max response was -5.66% (inactive).
With `CCc1nc2cccnc2n1-c1ccc(C(=O)O)cc1` the max response was -1.63% (inactive).
With `OCCCN1c2ccccc2Nc2nnc(-c3ccccc3)cc21` the max response was 36.8% (active).
In the case of `Cc1cccc(OCC(=O)NCC(=O)N/N=C/c2ccc(N(C)C)cc2)c1`, the max response is reported as 1.69% (inactive).
For `O=C(NC1CCCC1)C1CCN(C(=O)Nc2cccc(Cl)c2)CC1`, the max response was -1.38% (inactive).
For `CC(C)(C)c1ccc(SCCc2ccncc2)cc1`, the max response was 12.3% (active).
With `Cc1cc(OC(C)C(=O)Nc2ccc(S(=O)(=O)Nc3onc(C)c3C)cc2)cc(C)c1Cl` (centres undefined) the max response was -2.3% (inactive).
In the case of `O=C(Nc1nnc(CCc2ccccc2)s1)C1CCCO1` (centres undefined), the max response is reported as 14.8% (active).
For `Cc1cc(C)cc(NC(=O)C2CCN(c3nc(C)cc(C)n3)CC2)c1`, the max response was -2.08% (inactive).
For `Cc1ccc(OS(=O)(=O)c2ccc(-c3csc(C)n3)s2)c(C)c1`, the max response was 1.06% (inactive).
In the case of `CN(C)CCN(Cc1ccccc1)S(=O)(=O)c1csc(C(N)=O)c1`, the max response is reported as -8.34% (inactive).
With `NC(=O)c1ccc(NC(=O)COC(=O)c2ccc([N+](=O)[O-])cc2)cc1` the max response was 0.779% (inactive).
In the case of `Fc1ccc(Cl)cc1-c1nc(Nc2ccncc2)c2nccnc2n1`, the max response is reported as 1.12% (inactive).
With `Nc1c(-c2cccc(Cl)c2)cnn1-c1cccc([N+](=O)[O-])c1` the max response was 17.2% (active).
For `Cc1cc(=O)oc2c3c(cc(OCC(=O)N[C@H](C(=O)O)c4ccccc4)c12)OC(C)(C)CC3`, the max response was -1.78% (inactive).
With `COc1ccc(-n2nnnc2SCc2nc(N)nc(N3CCOCC3)n2)cc1` the max response was -3.81% (inactive).
For `COc1ccc(/C=C/C(=O)Nc2ccc(C)cc2)cc1S(=O)(=O)N1CCOCC1`, the max response was 10.5% (inactive).
For `O=C(NNC(=O)C1CCN(c2ncccn2)CC1)c1ccccc1`, the max response was -2.14% (inactive).
For `CCn1cc(C(=O)OCC(=O)Nc2cccc(C)c2)c(=O)c2ccc(C)nc21`, the max response was -2.42% (inactive).
In the case of `COc1ccc(Oc2coc3cc(OC(=O)c4cncc(Br)c4)ccc3c2=O)cc1`, the max response is reported as 5.74% (inactive).
In the case of `COc1ccc(N(C(=O)c2snc(C(N)=O)c2N)C(C(=O)NC2CCCC2)c2ccco2)cc1OC` (centres undefined), the max response is reported as -2.38% (inactive).
In the case of `O=C(c1ccc(C(F)(F)F)cc1)C1CCCN(C(=O)c2csnn2)C1` (centres undefined), the max response is reported as 1.58% (inactive).
In the case of `Cc1c(C(=O)N2CCCC2)c(S(=O)(=O)NCC(C)c2ccccc2)c(C)n1C` (centres undefined), the max response is reported as -6.59% (inactive).
